Assay [1] has as its target Tyrosine-protein kinase Fyn (Homo sapiens) (UniProt P06241). To be noted: at 1 µM.
The target of assay [2] is Tyrosine-protein kinase HCK (Homo sapiens) (UniProt P08631). To be noted: at 0.1 µM.
Assay [3] has the same target. As to conditions: at 1 µM.
For assay [4], the target named is Insulin-like growth factor 1 receptor (Homo sapiens) (UniProt P08069). To be noted: at 0.1 µM.
Assay [5] has the same target. As to conditions: at 1 µM.
Assay [6] concerns the target Insulin receptor (Homo sapiens) (UniProt P06213). To be noted: at 0.1 µM.
Assay [7] shares this target. To be noted: at 1 µM.
Assay [8] deals with Insulin receptor-related protein (Homo sapiens) (UniProt P14616). As to conditions: at 0.1 µM.
Sequence of Insulin receptor-related protein (Homo sapiens) (P14616 27-742 limits assumed): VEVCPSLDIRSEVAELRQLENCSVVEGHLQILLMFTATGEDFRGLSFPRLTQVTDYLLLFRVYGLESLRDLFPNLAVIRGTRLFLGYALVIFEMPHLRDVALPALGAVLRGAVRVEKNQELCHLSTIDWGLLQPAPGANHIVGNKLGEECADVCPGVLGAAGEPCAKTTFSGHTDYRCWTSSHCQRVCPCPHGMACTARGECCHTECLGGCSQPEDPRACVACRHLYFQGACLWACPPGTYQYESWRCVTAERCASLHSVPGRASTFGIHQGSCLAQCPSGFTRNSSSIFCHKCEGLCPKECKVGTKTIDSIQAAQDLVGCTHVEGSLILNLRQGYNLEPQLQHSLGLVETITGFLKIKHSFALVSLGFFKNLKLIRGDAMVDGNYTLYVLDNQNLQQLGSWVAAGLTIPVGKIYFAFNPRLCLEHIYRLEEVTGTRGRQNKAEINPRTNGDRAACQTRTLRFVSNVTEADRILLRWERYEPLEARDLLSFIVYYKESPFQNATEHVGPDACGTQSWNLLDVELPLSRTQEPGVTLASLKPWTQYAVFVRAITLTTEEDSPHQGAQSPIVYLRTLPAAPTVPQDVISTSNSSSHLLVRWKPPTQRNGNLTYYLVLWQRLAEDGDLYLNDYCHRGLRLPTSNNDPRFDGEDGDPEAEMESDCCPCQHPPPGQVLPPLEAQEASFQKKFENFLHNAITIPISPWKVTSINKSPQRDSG
Sequence of Insulin receptor-related protein (Homo sapiens) (P14616 747-1297 limits assumed): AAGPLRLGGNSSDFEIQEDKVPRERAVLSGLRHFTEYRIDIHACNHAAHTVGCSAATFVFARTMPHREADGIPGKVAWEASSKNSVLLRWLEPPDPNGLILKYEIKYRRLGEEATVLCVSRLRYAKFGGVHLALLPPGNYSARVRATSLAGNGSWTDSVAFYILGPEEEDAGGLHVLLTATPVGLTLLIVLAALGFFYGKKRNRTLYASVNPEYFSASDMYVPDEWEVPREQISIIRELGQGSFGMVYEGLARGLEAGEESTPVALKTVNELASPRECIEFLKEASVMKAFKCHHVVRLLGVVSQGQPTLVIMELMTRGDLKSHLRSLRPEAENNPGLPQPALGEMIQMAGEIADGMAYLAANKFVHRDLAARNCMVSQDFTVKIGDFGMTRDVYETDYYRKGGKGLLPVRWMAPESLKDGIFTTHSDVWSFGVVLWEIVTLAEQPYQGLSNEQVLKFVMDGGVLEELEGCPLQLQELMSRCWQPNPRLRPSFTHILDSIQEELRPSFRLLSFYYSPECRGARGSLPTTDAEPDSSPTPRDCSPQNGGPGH
Assay [9] shares this target. To be noted: at 1 µM.
Assay [10] concerns the target T1, Tyrosine-protein kinase ITK/TSK (Homo sapiens) (UniProt Q08881).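 Also: mean percent inhibition of ITK from the GSK PKIS screen.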
T1 sequence (whole entry): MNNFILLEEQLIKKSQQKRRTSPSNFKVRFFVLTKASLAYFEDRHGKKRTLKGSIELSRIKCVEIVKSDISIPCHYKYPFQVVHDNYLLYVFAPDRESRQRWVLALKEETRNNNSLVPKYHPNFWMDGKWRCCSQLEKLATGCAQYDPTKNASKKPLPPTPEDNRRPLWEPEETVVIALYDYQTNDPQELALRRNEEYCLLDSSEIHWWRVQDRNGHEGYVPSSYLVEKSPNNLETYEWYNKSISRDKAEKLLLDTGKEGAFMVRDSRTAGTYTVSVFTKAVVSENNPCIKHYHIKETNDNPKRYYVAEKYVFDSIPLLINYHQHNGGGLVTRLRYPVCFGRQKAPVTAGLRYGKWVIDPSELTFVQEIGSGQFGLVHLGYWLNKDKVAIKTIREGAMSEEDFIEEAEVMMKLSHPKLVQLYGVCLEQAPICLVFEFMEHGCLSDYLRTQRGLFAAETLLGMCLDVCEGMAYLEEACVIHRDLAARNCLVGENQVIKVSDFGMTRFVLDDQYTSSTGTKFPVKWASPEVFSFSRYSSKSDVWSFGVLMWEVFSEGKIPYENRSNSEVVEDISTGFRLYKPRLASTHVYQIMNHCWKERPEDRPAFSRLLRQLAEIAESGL
As to conditions: at 0.1 µM.

The structures appear in SMILES notation. Values joined by “and” are separate entries in the source; they are usually repeats but may differ in a detail not shown here. Equal values may be shown once.

This is an account of results in ChEMBL document CHEMBL1961873, “Compounds: GSK PKIS; Assays: Nanosyn kinase panel” (2012).

Sequence of Tyrosine-protein kinase Fyn (Homo sapiens) (P06241 2-537 limits assumed): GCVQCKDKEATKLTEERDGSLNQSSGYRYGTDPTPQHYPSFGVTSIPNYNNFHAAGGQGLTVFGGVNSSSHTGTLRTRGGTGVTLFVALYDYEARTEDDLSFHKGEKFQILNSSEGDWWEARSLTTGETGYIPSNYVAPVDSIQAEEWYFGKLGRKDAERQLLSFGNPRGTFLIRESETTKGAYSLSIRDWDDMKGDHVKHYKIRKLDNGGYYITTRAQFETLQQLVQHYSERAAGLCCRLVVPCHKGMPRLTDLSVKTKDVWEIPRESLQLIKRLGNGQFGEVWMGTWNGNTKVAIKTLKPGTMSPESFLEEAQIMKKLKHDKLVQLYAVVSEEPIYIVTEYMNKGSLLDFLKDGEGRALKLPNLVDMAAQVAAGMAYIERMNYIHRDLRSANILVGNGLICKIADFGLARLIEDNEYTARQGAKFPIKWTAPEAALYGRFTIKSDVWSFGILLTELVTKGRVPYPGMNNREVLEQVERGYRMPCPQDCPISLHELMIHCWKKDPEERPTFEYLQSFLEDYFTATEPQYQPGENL
Sequence of Insulin receptor (Homo sapiens) (P06213 28-758 limits assumed): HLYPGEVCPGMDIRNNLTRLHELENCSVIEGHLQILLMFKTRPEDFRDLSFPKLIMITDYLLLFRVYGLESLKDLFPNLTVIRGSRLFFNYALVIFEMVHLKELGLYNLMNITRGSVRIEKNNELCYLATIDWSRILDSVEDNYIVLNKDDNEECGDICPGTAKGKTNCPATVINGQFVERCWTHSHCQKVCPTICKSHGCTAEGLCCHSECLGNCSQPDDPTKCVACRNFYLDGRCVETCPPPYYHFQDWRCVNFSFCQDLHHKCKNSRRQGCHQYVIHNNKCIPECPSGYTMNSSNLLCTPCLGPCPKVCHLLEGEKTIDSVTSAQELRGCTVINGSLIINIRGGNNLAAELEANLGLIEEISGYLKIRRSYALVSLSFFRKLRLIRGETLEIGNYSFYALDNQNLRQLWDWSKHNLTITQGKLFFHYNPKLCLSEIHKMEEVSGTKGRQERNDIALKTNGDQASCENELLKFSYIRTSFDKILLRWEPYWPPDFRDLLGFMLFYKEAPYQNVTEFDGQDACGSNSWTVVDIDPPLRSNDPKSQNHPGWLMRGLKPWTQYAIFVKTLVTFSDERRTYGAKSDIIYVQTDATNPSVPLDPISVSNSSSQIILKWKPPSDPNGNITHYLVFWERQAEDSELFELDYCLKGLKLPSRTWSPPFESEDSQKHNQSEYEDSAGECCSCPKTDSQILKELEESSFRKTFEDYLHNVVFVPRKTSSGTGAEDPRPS
Sequence of Insulin receptor (Homo sapiens) (P06213 763-1382 limits assumed): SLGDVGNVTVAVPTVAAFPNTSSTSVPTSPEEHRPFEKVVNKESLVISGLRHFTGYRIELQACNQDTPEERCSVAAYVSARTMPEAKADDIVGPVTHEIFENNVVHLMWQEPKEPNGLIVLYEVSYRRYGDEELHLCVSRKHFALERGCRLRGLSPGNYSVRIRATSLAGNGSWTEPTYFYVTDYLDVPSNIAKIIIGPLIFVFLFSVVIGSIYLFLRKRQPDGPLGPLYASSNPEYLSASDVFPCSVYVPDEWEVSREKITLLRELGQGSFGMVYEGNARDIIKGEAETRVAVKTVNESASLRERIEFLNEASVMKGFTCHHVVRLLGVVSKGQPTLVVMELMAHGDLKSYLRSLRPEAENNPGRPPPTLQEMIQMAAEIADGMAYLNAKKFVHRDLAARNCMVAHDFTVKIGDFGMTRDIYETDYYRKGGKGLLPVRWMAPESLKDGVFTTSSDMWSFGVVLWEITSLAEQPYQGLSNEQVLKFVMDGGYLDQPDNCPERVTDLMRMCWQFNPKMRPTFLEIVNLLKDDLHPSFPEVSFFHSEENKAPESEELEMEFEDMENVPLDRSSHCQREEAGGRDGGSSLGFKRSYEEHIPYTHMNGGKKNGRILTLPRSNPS
Sequence of Tyrosine-protein kinase HCK (Homo sapiens) (P08631 2-526 limits assumed): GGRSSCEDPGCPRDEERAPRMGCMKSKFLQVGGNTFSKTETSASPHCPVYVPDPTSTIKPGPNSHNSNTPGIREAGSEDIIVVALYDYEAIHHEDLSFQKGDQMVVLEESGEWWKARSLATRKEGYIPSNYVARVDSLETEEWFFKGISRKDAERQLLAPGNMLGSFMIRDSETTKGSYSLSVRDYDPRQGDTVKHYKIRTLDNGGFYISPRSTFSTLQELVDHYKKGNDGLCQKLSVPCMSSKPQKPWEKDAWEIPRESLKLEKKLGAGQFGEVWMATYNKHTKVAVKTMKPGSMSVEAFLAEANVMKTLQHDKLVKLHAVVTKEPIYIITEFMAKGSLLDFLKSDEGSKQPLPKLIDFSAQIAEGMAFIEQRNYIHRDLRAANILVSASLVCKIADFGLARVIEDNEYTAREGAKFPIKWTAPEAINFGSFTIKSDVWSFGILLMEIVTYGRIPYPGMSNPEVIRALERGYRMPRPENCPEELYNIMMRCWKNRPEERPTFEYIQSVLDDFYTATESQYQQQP
Sequence of Insulin-like growth factor 1 receptor (Homo sapiens) (P08069 31-736 limits assumed): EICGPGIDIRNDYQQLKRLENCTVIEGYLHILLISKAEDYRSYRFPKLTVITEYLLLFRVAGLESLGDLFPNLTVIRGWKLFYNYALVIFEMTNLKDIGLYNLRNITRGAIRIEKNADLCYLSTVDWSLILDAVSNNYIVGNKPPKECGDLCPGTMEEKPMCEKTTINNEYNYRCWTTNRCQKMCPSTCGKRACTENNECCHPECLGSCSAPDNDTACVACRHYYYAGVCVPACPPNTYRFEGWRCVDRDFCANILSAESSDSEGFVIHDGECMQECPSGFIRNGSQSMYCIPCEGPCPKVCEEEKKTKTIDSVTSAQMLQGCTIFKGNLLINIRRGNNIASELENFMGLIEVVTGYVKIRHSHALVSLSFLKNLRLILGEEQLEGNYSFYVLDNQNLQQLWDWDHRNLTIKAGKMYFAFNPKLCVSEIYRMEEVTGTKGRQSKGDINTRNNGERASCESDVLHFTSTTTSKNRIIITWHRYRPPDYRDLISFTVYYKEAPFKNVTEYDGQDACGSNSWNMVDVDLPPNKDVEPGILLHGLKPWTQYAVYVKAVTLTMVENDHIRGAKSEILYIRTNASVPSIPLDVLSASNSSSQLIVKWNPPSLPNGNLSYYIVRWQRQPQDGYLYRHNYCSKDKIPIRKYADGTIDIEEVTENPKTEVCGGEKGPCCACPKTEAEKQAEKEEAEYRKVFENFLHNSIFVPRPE
Sequence of Insulin-like growth factor 1 receptor (Homo sapiens) (P08069 741-1367 limits assumed): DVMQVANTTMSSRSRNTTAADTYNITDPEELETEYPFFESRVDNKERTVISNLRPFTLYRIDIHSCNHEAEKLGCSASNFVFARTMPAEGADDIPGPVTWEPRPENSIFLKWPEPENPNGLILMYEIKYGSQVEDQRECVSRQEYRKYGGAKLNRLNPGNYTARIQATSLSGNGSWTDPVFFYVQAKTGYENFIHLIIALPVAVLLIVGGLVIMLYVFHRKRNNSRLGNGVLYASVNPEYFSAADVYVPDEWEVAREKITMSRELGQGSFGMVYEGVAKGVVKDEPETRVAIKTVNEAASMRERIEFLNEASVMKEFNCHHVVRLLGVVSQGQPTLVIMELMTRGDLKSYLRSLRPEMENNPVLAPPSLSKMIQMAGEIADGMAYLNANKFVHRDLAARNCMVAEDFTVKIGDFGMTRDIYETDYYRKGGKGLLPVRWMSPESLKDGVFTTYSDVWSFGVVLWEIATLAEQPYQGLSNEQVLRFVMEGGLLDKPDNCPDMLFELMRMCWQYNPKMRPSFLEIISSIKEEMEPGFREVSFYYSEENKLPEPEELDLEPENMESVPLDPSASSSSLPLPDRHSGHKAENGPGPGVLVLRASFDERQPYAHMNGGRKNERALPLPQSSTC

Turning to `Nc1nccc(-c2c(-c3ccc(F)cc3)ncn2C2CCNCC2)n1`, the inhibition in [1] is 1.62% and 4.51%; in assay [2], -2.39% and 2.85%; in assay [3], 2.05% and 5.24%; in assay [4], -2.26% and -0.62%; in [5], -1.54% and 3.61%; in assay [6] it was -1.93% and 3.33%. In addition, the inhibition was 1.25% and 4.93% in assay [7]; -5.25% and 0.92% in assay [8]; -4.64% and -1.2% in [9]; -0.56% and 0.6% in assay [10].
For the compound `CCS(=O)(=O)c1ccc(OC)c(Nc2ncc(-c3cccc(F)c3)o2)c1`, the inhibition in [1] amounted to 72.4%; in assay [2] it was 33%; in [3] it was 74.3%; in [4], 5.72%; in assay [5] it was 6.74%; in assay [6], 7.03%. Besides, the inhibition is 8.47% in assay [7], 2.84% in assay [8], 4.59% in assay [9] and 2.16% in assay [10].
For the compound `COC(=O)Nc1nc2ccc(Oc3ccc(NC(=O)Nc4cc(C(F)(F)F)ccc4F)cc3)cc2s1`, the inhibition was 21.1% in [1]; 8.79% in [2]; 28.3% in assay [3]; -0.75% in assay [4]; 1.6% in assay [5]; 1.59% in assay [6]. For the same compound, the inhibition in assay [7] was 3.09%; in assay [8], -2.9%; in assay [9] it was -1.09%; in [10], 1.03%.
As to `Fc1ccc(Nc2nccc(-c3c(-c4ccc(C(F)(F)F)cc4)nn4ncccc34)n2)cc1F`, the inhibition in [1] was 2.19%; in assay [2], 4.54%; in [3] it was 7.92%; in [4], 1.9%; in assay [5], 4.26%; in [6] it was 4.61%. Further, the inhibition in assay [7] turned out to be 3.27%; in assay [8] it was 3.45%; in assay [9], 2.2%; in assay [10] it was 1.45%.
On to `O=C(O[C@H]1CN[C@H](C#Cc2cc3ncnc(Nc4ccc5c(cnn5Cc5ccccc5)c4)c3s2)C1)N1CCOCC1`, for which the inhibition in assay [1] is 8.19%; in assay [2], -0.73%; in assay [3], 3.3%; in [4], -2.85%; in assay [5], -0.43%; in assay [6], 2.89%. The inhibition was 1.79% in assay [7], -1.64% in assay [8], -2.28% in assay [9] and -1.11% in assay [10].
Consider `FC(F)(F)CNc1nccc(-c2cnn3ncccc23)n1`, for which the inhibition in assay [1] is 0.37%; in assay [2], 2.76%; in assay [3], 2.72%; in assay [4], 1.46%; in assay [5], 1.63%; in assay [6], 0.86%. Moreover, the inhibition in assay [7] is 1.21%; in assay [8], -0.18%; in [9], 1.1%; in assay [10], -0.07%.
In the case of `COc1cccc(-n2ncc3c(N/N=C/c4ccc(C(=O)NCCN(C)C)cc4)ncnc32)c1`, the inhibition worked out at 84.5% in [1]; 23.1% in assay [2]; 68.8% in assay [3]; 3.78% in [4]; 4.69% in assay [5]; 0.94% in [6]. Also, the inhibition came out at 1.97% in [7], 5.09% in assay [8], 1.31% in assay [9] and 2.07% in [10].
In the case of `CNC(=O)c1ncccc1Nc1nc(Nc2cc3c(cc2OC)CCCN3C(=O)CN(C)C)nc2[nH]ccc12`, the inhibition in assay [1] amounted to 2.48%; in assay [2], 5.56%; in assay [3], 8.62%; in assay [4], 97%; in assay [5], 97.9%; in [6], 100%. Moreover, the inhibition amounted to 98.1% in [7], 78.2% in assay [8], 94.3% in assay [9] and 1.95% in [10].
Turning to `O=C(Nc1n[nH]c2nnc(-c3cccnc3)cc12)C1CC1`, the inhibition in assay [1] was 4.86%; in assay [2], 0.81%; in assay [3] it was 2.83%; in assay [4] it was 0.22%; in assay [5], -1.27%; in assay [6], 3.48%. The inhibition in [7] was 1.82%; in assay [8] it was -0.87%; in [9] it was -1.01%; in assay [10], 0.11%.
`CCN1CCC(C(=O)Nc2n[nH]c3nnc(-c4cccc(F)c4F)cc23)CC1`: the inhibition in [1] is 0.66%; in assay [2] it was 0.33%; in assay [3], 0.65%; in [4], -0.72%; in [5], -1.06%; in assay [6], -0.08%. Also, the inhibition in [7] is 1.38%; in [8], -1.17%; in assay [9], -1.67%; in [10] it was 0.47%.
`CCOc1ccc2c(-c3ccnc(Nc4cc(OC)cc(C(F)(F)F)c4)n3)cnn2n1`: the inhibition in assay [1] is 13.1%; in [2], 3.74%; in assay [3], 4.95%; in assay [4], 8.6%; in assay [5] it was 7.42%; in [6], -0.85%. Also, the inhibition in [7] is 1.65%; in [8], -0.39%; in assay [9] it was 0.03%; in [10] it was 0.24%.
Take `N#Cc1cccc(Nc2ncc(-c3ccccc3)o2)c1`: the inhibition in assay [1] was determined as 10.8%; in assay [2], 0.69%; in [3] it was 7.33%; in [4] it was 0.34%; in [5], 0.27%; in [6] it was 1.81%. Also, the inhibition was 4.42% in assay [7], 0.61% in assay [8], -0.06% in assay [9] and 1.16% in assay [10].
As to `Cn1c(-c2nonc2N)nc2cnccc21`, the inhibition in [1] turned out to be 2.28%; in [2] it was 6.35%; in assay [3] it was 6.33%; in assay [4], 1.93%; in [5], 3.66%; in [6], 5.09%. In addition, the inhibition was 6.68% in assay [7], 2.16% in [8], -0.85% in assay [9] and 1.03% in [10].
Turning to `COc1ccc(Nc2ncc(-c3ccccc3)o2)cc1OC`, the inhibition in assay [1] was determined as 26.1%; in assay [2], 5.41%; in assay [3] it was 30.2%; in assay [4], 0.16%; in assay [5], 2.03%; in [6] it was 1.73%. Also, the inhibition in [7] is 1.42%; in assay [8], -0.23%; in assay [9], -0.92%; in assay [10], 1.19%.
`c1cnn2ncc(-c3ccnc(NCCCN4CCOCC4)n3)c2c1`: the inhibition was determined as 3.59% in assay [1]; 8.43% in [2]; 6.17% in assay [3]; 3.62% in [4]; 1.61% in assay [5]; 4.01% in assay [6]. The inhibition in [7] is 4.01%; in [8], 2.15%; in assay [9], 0.25%; in assay [10] it was 1.02%.
Regarding `NS(=O)(=O)c1ccc(N/N=C2\C(=O)Nc3cccc(CCc4ccncc4)c32)cc1`, the inhibition in [1] came out at 4.54%; in assay [2] it was 2.52%; in assay [3], 6.49%; in assay [4], 1.21%; in assay [5], 1.06%; in [6] it was 4.32%. Moreover, the inhibition in assay [7] is 5.06%; in assay [8] it was -0.57%; in assay [9] it was 0.48%; in [10], 0.79%.

A word on the inhibition: it is the drop in the measured response relative to a control, in per cent.
